# Measurements reported in PubChem BioAssay AID624284 (Southern Research Specialized Biocontainment Screening …, 2012).
# Entries with a potency or affinity are not part of this list. Calls of active or inactive are those of the source. How the calls were made is not given here.
# Assay: cell based cytopathic effect inhibition, veev tc 83 strain, confirmatory screen (AID 624284)
# Conditions: VEEV TC-83 infected cells; at 25 µM (top of the series)
SMILES,inhibition [%],outcome
CCN1CCN(Cc2nc3ccc([N+](=O)[O-])cc3c(=O)[nH]2)CC1,-1,–
CCN1CCN(Cc2nc3cc([N+](=O)[O-])ccc3c(=O)n2-c2ccccc2)CC1,–,inactive
CCN1CCN(Cc2nc3ccc([N+](=O)[O-])cc3c(=O)n2C(C)C)CC1,–,inactive
CCN1CCN(Cc2nc3ccc(C(N)=O)cc3c(=O)n2-c2ccccc2)CC1,–,inactive
CCN1CCN(Cc2nc3cccc([N+](=O)[O-])c3c(=O)n2-c2ccccc2)CC1,–,inactive
NS(=O)(=O)c1ccc(-n2c(-c3ccccc3)nc3ccc(Br)cc3c2=O)cc1,–,inactive
CCN1CCN(Cc2nc3ccc(C(=O)N(C)C)cc3c(=O)n2-c2ccccc2)CC1,–,inactive
